Only some compounds are listed: those with a hit (about 11% of all), similar ones and a draw of the others.
HP1b binding inh: HP1-beta chromodomain-methylated histone interaction inhibition; P83916; AlphaScreen HP1-beta / biotin-H3K9me3 peptide binding; Potency, µM (top dose mostly 114 µM), without a hit: at the highest dose activity change, negative = inhibition, most hits filed as inhibitors; actives 0.56% (n = 390,000); further: potency means the concentration at half of the fitted maximal effect; nearly all actives have a fitted effect of over 70% in size
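AlphaScreen: HP1-beta (50 nM) preformed 30 min with biotin-H3(1-18)K9me3 peptide (50 nM) in PBS pH 7.4, 0.01% Tween-20. Compound added for 30 min at RT, then streptavidin donor/nickel chelate acceptor beads (10 ug/mL) for 30 min.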
JMJD2A Tudor inh: inhibitors of human JMJD2A Tudor domain; AID 504339; AlphaScreen JMJD2A-Tudor / H3K4me3 peptide binding; actives 4.4% (n = 390,000); Potency, µM (series often up to 114 µM), without a hit: at the highest dose activity change, negative = inhibition, most hits filed as inhibitors; further: potency means the concentration at half of the fitted maximal effect; on the % scale 0 is the no-effect control and ±100 the full control effect; nearly all actives have a fitted effect of over 50% in size
L3MBTL1 block: blocks human L3MBTL1; Potency, µM (doses to about 57.1 µM), inactives show top-dose activity, negative = inhibition, hits mostly inhibitors; Q9Y468; AlphaScreen L3MBTL1–H3K9me1 peptide binding; actives 0.66% (n = 230,000); further: potency means the concentration at half of the fitted maximal effect; on the % scale 0 is the no-effect control and ±100 the full control effect; nearly all actives have a fitted effect of over 60% in size
Target sequence (Q9Y468 whole entry, looked up): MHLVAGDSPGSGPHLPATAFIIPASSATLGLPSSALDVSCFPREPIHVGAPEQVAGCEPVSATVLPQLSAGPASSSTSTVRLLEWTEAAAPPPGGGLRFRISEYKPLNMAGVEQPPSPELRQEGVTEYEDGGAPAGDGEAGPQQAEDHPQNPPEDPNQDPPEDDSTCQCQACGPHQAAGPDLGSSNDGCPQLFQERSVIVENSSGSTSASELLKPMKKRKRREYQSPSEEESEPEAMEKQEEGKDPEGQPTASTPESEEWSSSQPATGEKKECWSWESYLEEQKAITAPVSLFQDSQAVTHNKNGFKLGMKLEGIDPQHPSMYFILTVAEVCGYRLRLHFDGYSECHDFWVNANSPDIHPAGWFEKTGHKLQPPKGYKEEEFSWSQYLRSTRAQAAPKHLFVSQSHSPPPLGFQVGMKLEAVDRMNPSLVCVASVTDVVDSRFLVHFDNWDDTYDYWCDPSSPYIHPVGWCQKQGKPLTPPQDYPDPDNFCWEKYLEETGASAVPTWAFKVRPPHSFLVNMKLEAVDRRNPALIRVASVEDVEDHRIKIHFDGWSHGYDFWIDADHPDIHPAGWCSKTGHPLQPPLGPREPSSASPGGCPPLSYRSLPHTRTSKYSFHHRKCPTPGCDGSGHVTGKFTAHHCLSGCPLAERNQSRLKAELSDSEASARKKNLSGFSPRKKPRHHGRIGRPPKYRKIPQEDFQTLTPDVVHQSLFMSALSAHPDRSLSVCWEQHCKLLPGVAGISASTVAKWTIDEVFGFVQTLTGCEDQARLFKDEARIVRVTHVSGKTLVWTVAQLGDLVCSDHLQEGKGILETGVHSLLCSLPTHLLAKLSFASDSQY
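Read-out is AlphaScreen signal from streptavidin donor and nickel chelate acceptor beads (10 ug/mL final each) bridging L3MBTL1 (50 nM) and biotinylated K9-monomethylated H3(1-15) peptide (75 nM), after 30 min compound exposure at room temperature.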
PI5P4Ka inh: blocks human PI5P4K alpha kinase activity. max response, %. PI5P4Kalpha enzyme, ADP-Glo luminescence, 60 min; hits give low values. AID 652105. P48426. actives 1.2% (n = 330,000); active means max response of -50% or lower; inconclusive means between -30% and -50%; inactive means -30% or higher; further: value at the top dose of about 77 µM; on the % scale 0 is the no-effect control and ±100 the full control effect
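Enzyme plus substrate dispensed, test compounds pinned in, then ATP (5 microM final) added. After 60 min at RT, ADP-Glo reagent 1 for 45 min and reagent 2 for 30 min preceded luminescence imaging.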
BAZ2B block: BAZ2B (human) inhibition. Q9UIF8. AlphaScreen BAZ2B-H3K14Ac peptide displacement. Potency, µM (series often up to 114 µM), inactives show top-dose activity change, negative = inhibition, most hits filed as inhibitors. actives 4.4% (n = 360,000); further: potency means the concentration at half of the fitted maximal effect; on the % scale 0 is the no-effect control and ±100 the full control effect; nearly all actives have a fitted effect of over 60% in size
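Multi-concentration screen (max 110 uM) measuring displacement of acetylated histone H3 peptide from BAZ2B by AlphaScreen, using 50 nM protein, 50 nM peptide and 10 ug/mL streptavidin donor plus Ni-chelate acceptor beads.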
G9a inh: blocks human histone lysine methyltransferase G9a; Q96KQ7; G9a H3K9 monomethylation, AlphaScreen, 2 h; Potency, µM (highest dose often 102 µM), for the others: top-dose activity, negative = inhibition, usual class: inhibitors; actives 8.8% (n = 350,000); AID 504332; further: potency means the concentration at half of the fitted maximal effect; on the % scale 0 is the no-effect control and ±100 the full control effect; nearly all actives have a fitted effect of over 75% in size
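Quantitative HTS format: methyltransferase activity on a biotin-tagged H3K9 peptide is measured by AlphaScreen, using a rabbit anti-monomethyl-H3K9 antibody with streptavidin donor and anti-IgG acceptor beads. Final levels are 20 nM enzyme, 500 nM peptide, 20 uM SAM; 2 h RT.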
* hit, by the source's call; ? = inconclusive; . = no result given; [ ] = another dose, or the depositor's remark. Unless noted, the call rests on the fitted dose curve; in most records, active means well fitted inhibition curve with a large enough effect; inconclusive means small, poorly fitted or top-dose-only effect; inactive means no such curve, though single readings can be large or run the other way.

SMILES | HP1b binding inh | JMJD2A Tudor inh | L3MBTL1 block | PI5P4Ka inh | BAZ2B block | G9a inh
Cc1ccc(-n2nc(C)c(C(=O)O)n2)c(C)c1 | 8.3% | -10.1% | 6.6% | -3.0 | -4.3% | 79.4µM*
COc1cccc(/C=N/NC(=S)Nc2cccc(S(=O)(=O)N(C)C)c2)c1 | ? | ? | . | -29.0 | ? | 8.91µM*
CCOc1ccccc1CN1CCCC(C(=O)c2ccc(OC)c(OC)c2)C1 (centres undefined) | 29.4% | -18.0% | -4.5% | -8.8 | -33.6% | 0.5%[59 µM]
CCCCCC(=O)Nc1nc(C)c(-c2csc(Nc3ccccc3OCC)n2)s1 | -12.0% | ? | -0.1% | 1.7 | -30.3% | ?
COc1ccc(CCNC(=O)CN2C(=O)COc3ccccc32)cc1OC | 53.1% | -10.4% | . | . | 25.2% | 8.6%[59 µM]
COC(=O)c1ccccc1NC(=O)c1ccc(F)cc1F | . | -3.4% | . | . | . | .
CCOc1ccc(-n2nc(CO)c(C(=O)NCc3cccs3)n2)cc1 | 22.5% | -3.8% | . | . | 2.3% | 7.6%[59 µM]
COc1ccc(-n2c(SCc3ccc([N+](=O)[O-])cc3)nnc2-c2ccccc2)cc1 | -2.1% | ? | -26.2% | 2.4 | ? | ?
CCOc1ccc(-n2c(SCc3ccc([N+](=O)[O-])cc3)nnc2-c2ccccc2)cc1 | -0.5% | 56.2µM* | -2.8% | -0.1 | -30.4% | ?
Cc1ccccc1CSCC(=O)NC(=O)NCc1ccco1 | ? | 44.7µM* | ? | . | -98.7% | 44.7µM*
CCN1CCN(c2cc(=O)n(-c3cc(Cl)ccc3C)c(=O)[nH]2)CC1 | 16.7% | -5.8% | 1.3% | . | -24.1% | 50.1µM*
NC1=C(Cl)C(=O)c2ccccc2C1=O | -19.5% | 89.1µM* | . | -55.7* | . | .
CCOC(=O)c1c(NC(=O)c2cc(-c3ccccc3OC)on2)sc(C)c1C | ? | -18.4% | . | . | -2.7% | 2.82µM*
CCc1nn(CC(=O)NC2CC2)c(=O)c2cc3c(OC)cccc3n12 | 0.0% | -12.4% | . | . | -0.2% | 2.5%[59 µM]
CCCC[C@H]1C2=C3[C@@H](CC(C(=O)OC)=C[C@@H](C(=O)OC)[C@H]3C(C)(C)C2=O)n2c(=O)n(C)c(=O)n21 | 28.3% | 5.5% | . | . | . | .
COc1ccc(NC(=O)c2ccco2)c([N+](=O)[O-])c1 | -11.9% | -25.0% | -7.3% | 2.0 | -38.7% | ?
Cc1c(NC(=O)OCCNC(=O)Nc2ccccc2)sc(=S)n1C | -22.1% | -7.5% | -3.3% | -10.4 | -3.3% | ?
CCN(C/C=C/c1ccccc1OC)Cc1ccccc1 | ? | 20µM* | 3.3% | -0.2 | ? | .
O=C(CN1CCN(C2CCCCC2)CC1)NCCC1=CCCCC1 | ? | 12.6µM* | -1.0% | . | 50.1µM* | .
CCCc1sc(N)nc1-c1ccc(Cl)cc1 | -2.1% | -34.7% | -8.1% | 18.4 | -37.0% | 44.7µM*
CCc1ccc(CNc2ccc(N3CCN(C(C)=O)CC3)cc2)cc1 | -48.3% | ? | . | -1.7 | 39.8µM* | ?
CCCn1cc(S(=O)(=O)c2ccccc2)c(=O)c2cc(F)c(N3CCCCCC3)cc21 | 49.4% | -8.9% | . | . | 7.0% | 7.8%[59 µM]
COc1ccc(NC(=O)c2c(C)oc3ccc(O)c(CN4CCCCCC4)c23)cc1Cl | -4.1% | -30.9% | . | . | ? | -29.5%[59 µM]
Cc1ccc(/C=N/Nc2ccc(Cl)c(C(=O)O)c2)s1 | 6.6% | -25.3% | -10.1% | -10.0 | ? | ?
CC(=O)C1=C(C)Nc2cc(C(F)(F)F)ccc2S1 | -4.2% | -22.3% | 0.9% | -23.4 | 11.0% | 22.4µM*
SMILES | HP1b binding inh | JMJD2A Tudor inh | L3MBTL1 block | PI5P4Ka inh | BAZ2B block | G9a inh
c1coc(-c2nn3c(-c4ccco4)nnc3s2)c1 | 19.9% | ? | -28.7% | -62.1* | ? | ?
O=C(NCC1CCCO1)c1cc([N+](=O)[O-])ccc1Cl (centres undefined) | 15.2% | 1.4% | . | 0.6 | 2.4% | 50.1µM*
CC(C)(C)c1ccc(C(=O)Nc2nc3nc(-c4ccccc4)cc(=O)n3[nH]2)cc1 | 61.3% | -4.7% | . | . | 3.7% | 25.0%[59 µM]
COc1cc(C=C2CN(C)C(=O)C2=O)ccc1O | . | . | . | -9.1 | . | .
N#CC/C(N)=N/Nc1nc2ccccc2nc1Cc1ccccc1 | -5.1%[57 µM] | ? | . | -3.0 | -16.3% | 50.1µM*
O=S(=O)(c1ccc2oc(=S)[nH]c2c1)N1CCCCC1 | 14.0% | -18.4% | 9.3% | ? | -1.2% | 44.7µM*
CN(C)CCN(Cc1cc2cc3c(cc2[nH]c1=O)OCO3)C(=S)NCc1ccco1 | 57.3% | 8.6% | 3.2% | -2.0 | -2.5% | .
CC1=CC(C)C2COC(c3ccc[n+](C)c3)C1C2C (centres undefined) | -2.5% | 1.4% | 14.7% | 1.2 | -34.2% | 7.08µM*
O=C(Nc1ccc(F)cc1)c1ccc(Cn2nc(N3CCN(c4ccccc4)CC3)ccc2=O)o1 | -10.5% | ? | . | . | -38.8% | -47.9%[59 µM]
CCCCN(Cc1cc2cc(C)ccc2[nH]c1=O)C(=O)c1cccc(Cl)c1 | 34.1% | -6.9% | . | . | -1.5% | 2.0%[59 µM]
Cc1[nH]n(-c2cccc([N+](=O)[O-])c2)c(=O)c1-c1ccccc1 | 7.9% | -25.1% | -2.4% | -3.4 | ? | -50.8%
Cc1c(Br)c(=O)oc2c(Br)c(O)c(O)cc12 | -11.4% | 44.7µM* | 3.55µM* | -62.9* | ? | 28.2µM*
Cc1ccc(-n2c(-c3ccccc3)nsc2=NC#N)cc1 | -1.8%[57 µM] | -2.3%[57.1 µM] | . | . | . | .
COc1ccc([C@]23Cc4cc(OC)c(OC)cc4C(O2)c2c(c4ccccc4oc2=O)O3)cc1 | . | . | . | . | 10µM* | ?
O=C(Nc1cccc(C(=O)O)c1)/C(=C/c1cccc([N+](=O)[O-])c1)NC(=O)c1cccc(Br)c1 | 21.3% | -23.0% | . | -0.8 | . | .
